# Inconclusive results are not listed. Where a call stands in place of a potency, no number is given. A number with no mark means an inactive call. Active and inactive are the calls of the source. Calls come from the whole dose curve; as a rule, active = well fitted curve in the direction sought with a large enough effect; inconclusive = small, poorly fitted or top-dose-only effect, or another doubt; inactive = no such curve, though single readings can be large; an effect the other way counts as inactive or inconclusive.
# Key:
# [1] = biological target: Aldehyde dehydrogenase, mitochondrial (Homo sapiens) (UniProt P05091); test: qHTS for Inhibitors of the Aldehyde Dehydrogenase Family (ALDH2) Primary screen (AID 2061308); note: nearly all actives have a fitted effect of over 55% in size
# [2] = biological target: Retinaldehyde dehydrogenase 3 (Homo sapiens) (UniProt P47895); test: qHTS for Inhibitors of the Aldehyde Dehydrogenase Family (ALDH1A3) Primary screen (AID 2061315)
Compound,"activity change, negative = inhibition [1]","activity change, negative = inhibition [2]",Potency [1],Potency [2]
C[C@@H]1CN(c2c(F)c(F)c3c(=O)c(C(=O)O)cn(C4CC4)c3c2F)C[C@H](C)N1,-0.742% [at 11.2 µM],1.69% [at 11.2 µM],,
Cc1cc(NS(=O)(=O)Cc2ccc(NC(=O)Cc3ccc(Cl)c(Cl)c3)cc2)no1,,,inactive,inactive
O=C(Nc1ccc(S(=O)(=O)Nc2nccs2)cc1)c1cccc2ccccc12,,,inactive,inactive
COc1ccc(OC)c(-c2nnc3n2N=C(c2ccccc2OC)CS3)c1,,,inactive,inactive
COc1cccc(NC(=S)N2CCN(c3cccc(C(F)(F)F)n3)CC2)n1,,,inactive,inactive
NC(=O)C1CCN(c2nc(-c3cccc(Cl)c3)cs2)CC1,,,inactive,inactive
Cc1ccc(S(=O)(=O)Nc2cc(Br)ccc2C(=O)Nc2nc(-c3ccccc3)cs2)cc1,,,inactive,inactive
Oc1c(C(Nc2ccccn2)c2ccccc2)cc(Cl)c2cccnc12 (centres undefined),,,inactive,inactive
COc1cccc(NC(=S)N2CCN(c3ccc(Cl)cc3Cl)CC2)n1,,,inactive,inactive
O=C(CSc1nc(-c2ccc(F)cc2)nc2c1Cc1ccccc1O2)Nc1ccc(F)cc1,,,inactive,inactive
O=C(Nc1ncc(Cc2ccc(C(F)(F)F)cc2)s1)c1ccc(-c2cccnc2)o1,,,inactive,inactive
O=C(Cc1ccc(Cl)c(Cl)c1)Nc1ccc([S+](=O)([O-])Nc2ccc3[nH]ccc3c2)cc1,,,inactive,inactive
N#Cc1ccccc1-c1csc(N2CCC(C(N)=O)CC2)n1,,,inactive,inactive
CC(=O)NC(c1ccco1)c1cc(F)c2cccnc2c1O (centres undefined),,,inactive,inactive
Cc1cc(N[S+](=O)([O-])c2ccc(NC(=O)Cc3ccc4c(c3)OCCO4)cc2)no1,,,inactive,inactive
Cc1cccc(CNc2ccnc(-c3ccccc3C)n2)c1,,,inactive,inactive
O=S(=O)(NC1CCN(S(=O)(=O)c2c(F)cccc2F)CC1)c1ccc2c(c1)OCCO2,,,inactive,inactive
